The whole screen tested about 310,000 compounds, of which about 14,000 (4.5%) showed an effect of 50% or more. The effect is printed as a negative number. Many of the other results were omitted from the sample, so strong results are more common in it than they were.

Consider 47 molecules from paper PMC4336329 (PLoS ONE, 2015).
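Also: peak tail current of the secondary pulse compared with the same well before compound.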

The target in this test is human ether-à-go-go-related gene (hERG) potassium channel (human, UniProt Q12809). Put plainly: primary screen, population patch clamp on CHO cells stably expressing hERG; higher = less effect of the substance.
Sequence of human ether-à-go-go-related gene (hERG) potassium channel (Q12809 whole entry, looked up): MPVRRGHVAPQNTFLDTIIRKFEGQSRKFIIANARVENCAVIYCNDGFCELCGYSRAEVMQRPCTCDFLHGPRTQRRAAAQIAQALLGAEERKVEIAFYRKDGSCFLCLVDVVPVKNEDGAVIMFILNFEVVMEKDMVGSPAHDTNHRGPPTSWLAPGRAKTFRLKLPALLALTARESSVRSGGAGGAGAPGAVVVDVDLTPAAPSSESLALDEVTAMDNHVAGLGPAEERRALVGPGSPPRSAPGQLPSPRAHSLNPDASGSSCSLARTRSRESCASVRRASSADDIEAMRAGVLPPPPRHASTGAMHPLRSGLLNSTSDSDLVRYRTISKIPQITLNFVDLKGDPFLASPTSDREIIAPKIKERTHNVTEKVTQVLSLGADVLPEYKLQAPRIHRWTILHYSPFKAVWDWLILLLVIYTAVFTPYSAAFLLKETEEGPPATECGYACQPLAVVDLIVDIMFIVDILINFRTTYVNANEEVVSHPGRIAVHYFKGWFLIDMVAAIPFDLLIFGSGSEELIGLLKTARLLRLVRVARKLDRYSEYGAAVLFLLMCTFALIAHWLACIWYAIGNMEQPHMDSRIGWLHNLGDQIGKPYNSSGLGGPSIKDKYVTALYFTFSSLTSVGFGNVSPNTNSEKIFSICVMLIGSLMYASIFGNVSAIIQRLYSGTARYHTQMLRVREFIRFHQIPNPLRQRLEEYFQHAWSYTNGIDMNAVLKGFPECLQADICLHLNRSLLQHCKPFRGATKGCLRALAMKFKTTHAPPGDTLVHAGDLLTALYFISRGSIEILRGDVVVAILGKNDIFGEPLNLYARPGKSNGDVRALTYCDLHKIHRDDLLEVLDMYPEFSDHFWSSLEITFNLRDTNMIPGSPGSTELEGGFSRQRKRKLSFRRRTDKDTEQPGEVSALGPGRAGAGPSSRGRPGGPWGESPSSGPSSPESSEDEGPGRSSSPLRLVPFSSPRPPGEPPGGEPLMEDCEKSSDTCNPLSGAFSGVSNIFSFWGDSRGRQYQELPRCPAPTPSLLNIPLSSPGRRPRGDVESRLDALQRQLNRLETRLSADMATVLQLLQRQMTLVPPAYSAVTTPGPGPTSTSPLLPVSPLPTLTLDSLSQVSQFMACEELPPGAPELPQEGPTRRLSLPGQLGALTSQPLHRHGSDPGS
Consider `CC1=C(C(=O)OC(C)C)C2(O)C(=O)c3ccccc3C2(O)N1` (centres unmarked), for which the “hERG current change (%, negative = inhibition) at 10uM” value is listed as 12%.

For the molecule `CCOC(=O)C1CCN(c2c(NCc3ccc(C(=O)N(C)Cc4ccccc4)cc3)c(=O)c2=O)CC1`, the “hERG current change (%, negative = inhibition) at 10uM” value is -65.2%.

Turning to `CCN(CC)CCNC(C(=O)Nc1ccc([N+](=O)[O-])cc1Br)c1ccccc1` (centres unmarked), the “hERG current change (%, negative = inhibition) at 10uM” value is -77%.

With `O=C(COc1ccccc1Cl)Nc1ccc(S(=O)(=O)N2CCOCC2)cc1`, the “hERG current change (%, negative = inhibition) at 10uM” value is 15.4%.

Turning to `CN1CCN(Cc2c(C(=O)N3CCc4ccccc4C3)nc3ccc(Cl)cn23)CC1`, the “hERG current change (%, negative = inhibition) at 10uM” value is listed as -51.8%.

With `COc1ccc(-n2cc(CNCCc3cscn3)c(-c3ccccc3Cl)n2)cc1`, the “hERG current change (%, negative = inhibition) at 10uM” value is listed as -64.5%.

For `CCOC(=O)C1(CCOc2ccccc2)CCN(Cc2cccc(OC)c2O)CC1`, the “hERG current change (%, negative = inhibition) at 10uM” value is on record as -70.5%.

Consider `CCCCN(C)CCN1C(=O)C2C(C(=O)Nc3ccc(OC)cc3)C3C=CC2(O3)C1C(=O)NC1CCCCC1` (centres unmarked), for which the “hERG current change (%, negative = inhibition) at 10uM” value is given as -8.93%.

With `Oc1cccc(-c2nc3c4c(ncn3n2)-c2ccccc2CC42CCCC2)c1`, the “hERG current change (%, negative = inhibition) at 10uM” value is on record as -7.64%.

For the molecule `CCN(CC(O)COc1ccc(OCC(O)CN(CC)C2CCCCC2)cc1)C1CCCCC1` (centres unmarked), the “hERG current change (%, negative = inhibition) at 10uM” value is 22.2%.

With `CC(C)C(=O)NC(c1cccs1)c1cc([N+](=O)[O-])c2cccnc2c1O` (centres unmarked), the “hERG current change (%, negative = inhibition) at 10uM” value was 31.7%.

Regarding `COC(=O)CCCn1nc(NC(=O)COc2ccc(F)cc2)cc1C`, the “hERG current change (%, negative = inhibition) at 10uM” value is on record as -5.47%.

As for `O=C(NCCCN1CCCC1)c1cc2c(Cl)nc3ccccc3c2s1`, the “hERG current change (%, negative = inhibition) at 10uM” value is -13.9%.

Turning to `O=c1ccc(-c2ccc(S(=O)(=O)NCC3CCN(Cc4cccc(F)c4)CC3)s2)n[nH]1`, the “hERG current change (%, negative = inhibition) at 10uM” value was -8.55%.

Regarding `CCCOc1ccc(N2C(=O)CC(N(CCc3ccccc3)C(=O)c3ccccc3)C2=O)cc1` (centres unmarked), the “hERG current change (%, negative = inhibition) at 10uM” value was 10.8%.

`COc1ccc2oc(=O)c(C(=O)N3c4ccccc4CC3C)cc2c1` (centres unmarked): the “hERG current change (%, negative = inhibition) at 10uM” value is given as -21.6%.

For `COc1cc2c(C(=O)N3CCN(c4cccc(Cl)c4)CC3)cn(CC(C)C)c(=O)c2cc1OC`, the “hERG current change (%, negative = inhibition) at 10uM” value was -63.6%.

With `O=C(Cn1ncc2c([nH]c3ccccc32)c1=O)NCC1CCN(Cc2ccc(F)cc2)CC1`, the “hERG current change (%, negative = inhibition) at 10uM” value is reported as -66%.

Regarding `COc1ccc(-n2nc(C(=O)N3CCN(Cc4ccc5c(c4)OCO5)CC3)c3ccccc3c2=O)cc1`, the “hERG current change (%, negative = inhibition) at 10uM” value is recorded as -4.87%.

As to `COc1ccc(CN2CCCC(CO)(Cc3ccc(F)cc3F)C2)cc1` (centres unmarked), the “hERG current change (%, negative = inhibition) at 10uM” value is given as 6.12%.

As for `O=S(=O)(c1ccccc1)N1CCN(C/C=C/c2ccccc2)CC1`, the “hERG current change (%, negative = inhibition) at 10uM” value is reported as -22%.

For the molecule `Cc1cccc(NC(=O)CSCC(=O)N=c2sccn2C)c1`, the “hERG current change (%, negative = inhibition) at 10uM” value is recorded as -20.2%.

On to `CCOC(=O)c1c(CN2CCN(C)CC2)n(C)c2cc(Br)c(OC)cc12`, for which the “hERG current change (%, negative = inhibition) at 10uM” value is -50.4%.

As to `Cc1ccc(Cl)c(OCC(=O)Nc2ccccc2C(=O)NC2CC2)c1`, the “hERG current change (%, negative = inhibition) at 10uM” value is 3.5%.

Turning to `CC(NC(=O)CCNC(=O)c1ccccc1Cl)c1ccc(-n2ccnc2)cc1` (centres unmarked), the “hERG current change (%, negative = inhibition) at 10uM” value was -17.8%.

With `COCCSc1ccccc1C(=O)NCc1cccnc1`, the “hERG current change (%, negative = inhibition) at 10uM” value was 18.7%.

Turning to `Cc1cccc(NC(=O)c2ccc(Cl)c(S(=O)(=O)N3CCCCC3)c2)n1`, the “hERG current change (%, negative = inhibition) at 10uM” value was -71.3%.

For `CCC(C)NC(=O)CN(C1CCCCC1)S(C)(=O)=O` (centres unmarked), the “hERG current change (%, negative = inhibition) at 10uM” value is recorded as 9.11%.

With `Cc1ccc(C(=O)Nc2cc(C(C)C)c(O)c(C(C)C)c2)cc1`, the “hERG current change (%, negative = inhibition) at 10uM” value was found to be -4.12%.

Take `Cc1cc(NC(=O)Nc2ccc(OCc3ccccc3)cc2)n(C)n1`: the “hERG current change (%, negative = inhibition) at 10uM” value was found to be 23.8%.

`CC1(c2nnc(-c3ccccc3)o2)CC(c2c(Cl)cccc2Cl)=NO1` (centres unmarked): the “hERG current change (%, negative = inhibition) at 10uM” value is recorded as 23.4%.

For the molecule `COc1ccc(-c2nsc3c(N4CCCCC4C)ncnc23)cc1` (centres unmarked), the “hERG current change (%, negative = inhibition) at 10uM” value is listed as 33.3%.

On to `OCCOCCn1c(CCNc2nc(-c3ccc(Cl)cc3)cs2)nc2cc(Cl)c(Cl)cc21`, for which the “hERG current change (%, negative = inhibition) at 10uM” value was 3.83%.

Consider `CN(C)c1cccc2cccc(N(C)C)c12`, for which the “hERG current change (%, negative = inhibition) at 10uM” value is -3.13%.

For the molecule `CCOc1ccc(S(=O)(=O)NCCc2cn3ccccc3n2)cc1`, the “hERG current change (%, negative = inhibition) at 10uM” value amounted to -11%.

For `CN(C)CCCOc1cccc(Cl)c1.O=C(O)C(=O)O`, the “hERG current change (%, negative = inhibition) at 10uM” value is recorded as -19.5%.

Take `CC(Sc1cnc2ccccc2n1)C(=O)O` (centres unmarked): the “hERG current change (%, negative = inhibition) at 10uM” value came out at 15.9%.

`COc1ccc(CCN(C)CCC(=O)Nc2c(C)cc(C)cc2C)cc1OC`: the “hERG current change (%, negative = inhibition) at 10uM” value is -58.8%.

Turning to `COC(=O)c1ccc(CO/N=C2\CCCc3nonc32)cc1`, the “hERG current change (%, negative = inhibition) at 10uM” value was -35.1%.

For the molecule `COc1ccccc1CNn1c(-c2cccc(C)c2)nc2ccccc2c1=O`, the “hERG current change (%, negative = inhibition) at 10uM” value is reported as -11%.

As to `C[N+]1(CC(O)COCC2COc3ccccc3O2)CCOCC1.[I-]` (centres unmarked), the “hERG current change (%, negative = inhibition) at 10uM” value is listed as 18.3%.

As to `CC1CC(OC(=O)c2ccccc2)(c2ccccc2)C(C)CN1C` (centres unmarked), the “hERG current change (%, negative = inhibition) at 10uM” value is reported as -8.66%.

For `Cc1cc(N/N=C/c2ccc(O)cc2O)c2ccccc2n1`, the “hERG current change (%, negative = inhibition) at 10uM” value is on record as 4.97%.

For the molecule `Cc1csc(NC(=O)CSc2nnc(C)n2Cc2ccco2)n1`, the “hERG current change (%, negative = inhibition) at 10uM” value is listed as -1.85%.

As for `CCCCSc1nnc(-c2ccccc2)c2ccccc12`, the “hERG current change (%, negative = inhibition) at 10uM” value amounted to -37.3%.

Consider `Cc1cc(NCCN2CCOCC2)n2c(nc3ccccc32)c1C#N`, for which the “hERG current change (%, negative = inhibition) at 10uM” value is recorded as -6.09%.

In the case of `O=C(NCCC1CCCCN1S(=O)(=O)c1ccccc1)C(=O)Nc1ccc(F)cc1F` (centres unmarked), the “hERG current change (%, negative = inhibition) at 10uM” value is on record as 2.67%.
